Among all 65,000 compounds or so, about 2,100 (3.2%) showed an effect of 50% or more. The median lay at about -52%. The sample holds strong results, similar compounds and a random draw of the others, so the mix is not that of the screen.
test system: Plasmodium falciparum; experiment: Screen against P. falciparum Asexual Blood Stage (ABS), at 5uM; type: functional, Dd2; settings: tested at 5 uM

SMILES	INHIBITION [%]
Cc1cccc(CO[C@@H]2CO[C@@]3(CCN(S(=O)(=O)N(C)C)C3)C2)n1	-44.7
Cc1cc(-n2cccn2)ccc1CN1CCC(O)(CN2CCCCC2)C1 (centres undefined)	62.1
Cn1cnc2c1CCN(Cc1csc(-c3ccccc3)n1)C2	-10.7
CCOC(=O)CC1(Nc2nc(C)nc3c2cnn3C)CCCCC1	-25.2
COc1ccccc1OC1CN(C(=O)C(c2ccc(F)cc2)N(C)C)C1 (centres undefined)	3.3
CCc1c(C)nc2ccccc2c1N1CCC(NC(C)=O)CC1	24.4
CC1CCN(CCCNS(=O)(=O)Cc2ccccc2F)CC1	28.5
Cc1nn(C)c(Cl)c1C1CCCN1CC(=O)NC1CCCC1 (centres undefined)	13
Fc1ccc(CNCc2nnc3n2CC(C(F)(F)F)CC3)c(F)c1 (centres undefined)	-35
O=C(c1cc(C2CC2)on1)N1CCCC(n2cncn2)C1 (centres undefined)	-34.5
Cc1nc(C2CCCN2Cc2nnc(C3CC3)o2)no1 (centres undefined)	-171
CN(C)CCCn1ccc(-c2cccc(-c3ccccn3)c2)n1	61
CC(C)(CNC1CCCN(Cc2ccccc2F)C1)CN1CCOCC1 (centres undefined)	56.4
Cc1cc(C[C@@H]2CCC[C@H]2NCc2ccccc2C)on1	65.1
CN1CCC(Oc2ccc(-n3ccnc3-c3nccn3C)cc2)CC1	-33.1
CC(=O)N1C[C@H](NS(=O)(=O)Cc2cccc(Cl)c2)[C@@H](C(C)C)C1	-62.4
Cc1nc(CNCC(C)c2nc3ccccc3o2)cs1 (centres undefined)	-109
CC(C)CCN1Cc2c(C(=O)N3CCCC3)nn(C)c2C1	-58.9
COc1ccc(C(C)NC(=O)C2CCN(S(C)(=O)=O)CC2)cc1C (centres undefined)	-118
Cc1cc(-c2cc(S(=O)(=O)N3C[C@H](C4CC4)[C@@H](N)C3)c(C)s2)[nH]n1	62.6
CC(=O)c1cccc(OCC(=O)NS(=O)(=O)c2ccc(Br)s2)c1	-85.3
Cc1nn(C)c(N(C)C)c1CNCc1ccccc1CN(C)C	18.8
O=C(c1cccc(Cn2ccnc2)c1)N1CCCC(n2cccn2)C1 (centres undefined)	61.4
O=C(c1ccco1)N1CCC2(CCCN(c3ncccn3)C2)C1 (centres undefined)	-59
CCO[C@H]1C[C@@H](O)C12CCN(C1Cc3ccccc3C1)CC2	-26.8
COCCNCc1cc2c(C)cc(C)cc2n2c(=O)n(C)nc12	-43

SMILES	INHIBITION [%]
CCS(=O)(=O)N1CCc2cc(C(=O)NC)c(NCC3CC3)nc2CC1	-28
O=C(Nc1cccc(N2CCCC2)c1)C1CCCN1c1nccs1 (centres undefined)	-129
Cn1nc(CN2CCC(c3ccncc3)CC2)c2c(Cl)cccc21	-14.6
COCCN1C[C@@H]2CN(c3cc(OC)ncn3)CCC[C@]2(C(=O)O)C1	-84
COc1ncccc1C(=O)N1CC[C@H]2C[C@H](c3ccncn3)O[C@@H]2C1	-27.7
CN1CCC2(COCCN(Cc3ccc4c(c3)OCO4)C2)C1 (centres undefined)	-102
COC(=O)NCC(=O)NC(c1ccc(Cl)cc1)C(F)(F)F (centres undefined)	38
COC1[C@@H]2CC[C@H]1CN(c1nc(C)nc3sccc13)C2 (some centres undefined)	-88.3
Cc1cc(C)n(C2CN(CC(O)c3ccc(S(C)(=O)=O)cc3)C2)n1 (centres undefined)	-123
CN(C)CCN1CCO[C@H]2CCN(C(=O)c3cccs3)CC[C@@H]21	-47.1
CN1CCC2(COCCN(Cc3cccc(C#N)c3)C2)C1 (centres undefined)	57
Cc1ncsc1C(=O)NCc1ccnc(N2CCN(C)CC2)c1	62.9
Cc1nc[nH]c1-c1nccn1CCN1CCOC1=O	-38.9
CC(C)(C(=O)NCC1CCN(Cc2ccccn2)C1)c1ccccc1 (centres undefined)	40.4
Cc1cc(=O)n2nc(Oc3cccc(C(N)=O)c3)sc2n1	-166
Cc1nc(N2CCOCC2)nc2c1CCN(Cc1ccsc1)CC2	-79.9
O=C1N(c2ccsc2)CCC12CCCN(CC1CC1)C2 (centres undefined)	51.6
CN(C)[C@@H]1CCN(S(=O)(=O)C2CC2)[C@H]1Cc1ccccc1	64.9
CCOC(=O)C1CCN(C(=O)c2cnn(-c3ccccc3F)c2N)CC1	-221
CO[C@H]1CN(C(C)C)C[C@@H]1NC(=O)c1cc(-c2ccccc2F)n[nH]1	-41.9
COCCNc1ncc(-c2cccc(F)c2)c(-c2nccn2C)n1	-10.2
Fc1ccc(CN2CCCC2Cn2cccn2)c2ncccc12 (centres undefined)	59.1
CC(Oc1ccc2c(c1)OCO2)C(=O)N1CCC(N2CCOCC2)CC1 (centres undefined)	-162
CS(=O)(=O)NCCN(CCCO)C1CCc2ccccc21 (centres undefined)	-55.5
CC1CCN(C(=O)CN(Cc2ccco2)C2CC2)CC1	-115
CC(C)Cc1noc(CN(C)c2cc(N(C)C)ncn2)n1	50.4

SMILES	INHIBITION [%]
CC1N(c2cnn(C)c2)C(=O)COC12CCN(c1ncccn1)CC2 (centres undefined)	-127
Cc1c(Cl)cccc1S(=O)(=O)N1CCC(S(=O)(=O)c2nncn2C)CC1	-68.7
CN1CCCC1CNC(=O)CCCOCc1ccccc1 (centres undefined)	-46.6
Cc1cccc(C(=O)N2CCC[C@]3(C[C@@H](OCC4CC4)CO3)C2)n1	-156
CC(C)Oc1cccc(CN2CCC(c3n[nH]c4ncccc34)CC2)c1	-51.3
O=C1CC[C@H]2[C@H](CCN2C(=O)C2CCOC2)N1Cc1ccncc1 (some centres undefined)	-87.6
CSCc1cc(F)ccc1CNC(=O)N1CCCC(CO)C1 (centres undefined)	-126
Cc1ccc(-c2noc(CN3CCOC(Cn4cccn4)C3)n2)cc1 (centres undefined)	-105
CSCCCN1CCN(c2ccc(Cl)cn2)CC1	30.7
CN1CCCC[C@@H]2[C@H]1[C@@H](c1ccccc1)CCN2S(=O)(=O)N1CCCC1	52
CCn1nnc2c1C(COCCN(C)C)CN(Cc1ccc(C)s1)C2 (centres undefined)	60.1
COCCc1noc(C2CCCN(c3ncnc4c3CCC4)C2)n1 (centres undefined)	-100
COc1cccc(Cn2ncnc2CCC(C)N2CCN(C)CC2)c1 (centres undefined)	-99.9
COc1cccc(-c2noc(C3CCN(Cc4ccc(C)cc4)C3)n2)c1 (centres undefined)	-97.2
CCOc1ccc(N(C)Cc2nc(C)c(C)o2)cc1	43.9
CSc1nccc(N2CCC3(CCCN(CCc4ccccc4)C3)C2)n1 (centres undefined)	50.1
CC(C)CNC(=O)[C@H]1C[C@H]2CN(C(=O)Nc3ccc(F)cc3)C[C@@H]1O2	-5.8
CC(C)CC(=O)NCC1CCC(C(c2ccccn2)N(C)C)CC1 (centres undefined)	-110
O=C(Nc1ccc2c(c1)C(=O)NC2=O)c1cccs1	-80.7
CN(C)CCn1ccnc1C1CCCN(c2cc(N)ncn2)C1 (centres undefined)	-52.8
Nc1nnnn1NCc1cccc(Cl)c1Cl	-65.4
CC(O)CN1CCC(CNCc2ccccc2OC(F)(F)F)CC1 (centres undefined)	67.7
O=C(NC1CC1)C1CCc2nnc(C3CC3)n21 (centres undefined)	-100
NC(=O)[C@@H]1Cc2ccccc2CN1S(=O)(=O)N1CCCCC1	-124
O=C(NCc1cc[nH]n1)NCC(O)c1ccc(F)cc1 (centres undefined)	3.65
Cc1ccc(N2CC[C@@H]3[C@@H]2CCN3C(=O)Cc2ccccc2)nn1	-79

SMILES	INHIBITION [%]
CCC1=N[C@@]2(CC[C@@H]3CN(C(=O)NCc4ccccc4C)C[C@@H]32)C(=O)N1	-16
Cn1nccc1CCNC(=O)[C@H]1CNC[C@H](C(=O)N2CCCC2)C1	-22.7
COCC(=O)Nc1ccc(C)cc1-c1nc(C2CC2)no1	-92.7
O=C([C@H]1CCCO1)N1CCC2(CCCN(CCOc3ccccc3)C2)C1 (some centres undefined)	-41
CC(C)N(CCNc1nc(C2CCCC2)nc2c1cnn2C)C(C)C	58.6
CCN(CC)Cc1ccc(C(=O)NC2CCc3cc(F)ccc32)o1 (centres undefined)	16.3
CN(Cc1ccncc1)Cc1nccn1Cc1ccccc1	-37.9
Cc1ccoc1CNCc1nnc2n1CC(C(F)(F)F)CC2 (centres undefined)	-13.5
COCC1CC2(CCN(Cc3ccco3)CC2)CN1C(C)C (centres undefined)	64.6
Cc1noc([C@@H]2C[C@H]3CN(Cc4scnc4C)C[C@H]3O2)n1	-40.7
N#Cc1cccc(CNc2ccc(F)cc2OCCO)c1	-11
c1cnc(N2CC3(CCN(CC4CCOC4)CC3)c3ccccc32)nc1 (centres undefined)	-5.4
CC(Cn1ccnc1)NC(=O)C1(c2ccc(F)cc2)CCCC1 (centres undefined)	-16.4
Cc1nc(N2CCOCC2)nc2c1CN(C(=O)C(C)C)CC2	56.2
CCC(C)N(Cc1cccnc1)C(=O)c1ccc(F)c(O)c1 (centres undefined)	-68.4
COc1ccc2[nH]cc(-c3ccnc(NC4CCCC4)n3)c2c1	58.8
COc1ccc(CNCC2CCN(c3ccccc3OC)C2)cc1O (centres undefined)	24.5
Cc1cc(NC(=O)c2ccc(CN3CC[C@H](O)C3)cc2)ccc1F	21.2
COc1ccc(NC(C)c2nnnn2-c2ccccc2)cc1F (centres undefined)	-2.6
CCOc1ccc(N2CCCN=C2NC(=O)c2cccc(C)c2)cc1	-77.5
CN(Cc1ccco1)C[C@@H]1OC[C@H]2CN(Cc3nccs3)CC[C@H]21	-48.2
CC(C)c1ccc(-n2nnc(C(=O)O)c2-c2ccccn2)cc1	-101
CN1CCN(c2ncc(-c3cnccn3)c([C@H]3CCCO3)n2)CC1	-10.1
Fc1cccc(-n2ccc(CN3CCCC3Cn3cccn3)n2)c1 (centres undefined)	4.96
Cc1ccc(CC(=O)NCC(O)c2cccc(C(F)(F)F)c2)cn1 (centres undefined)	-58.1
O=C(CCN1CCCC(CC2CC2)(C(=O)O)C1)NC1CCCC1 (centres undefined)	-79.9

Source: ChEMBL document CHEMBL4513216, “Probing the Open Global Health Chemical Diversity Library for Multistage-Active Starting Points for Next-Generation Antimalarials” (ACS Infect Dis, 2020)
